Data taken from the supplement of paper PMC9399229.
Several values for one entry are separate records, joined by “and”; a condition that tells them apart may be missing. Equal values may be shown once. Where a name gives a salt, the structure may show the parent alone. ± gives the standard deviation of the averaged measurements. Over roughly 1,900 compounds, “relative cell viability (CellTiter-Glo), compound alone” has its median near 1; the lowest 2% begin near 0.16. The sample holds the lowest values, similar compounds and a random draw of the others, so the mix is not that of the screen.

test system: Hep3B; assay: relative cell viability (CellTiter-Glo), compound alone (fraction); higher = more viable cells (less growth inhibition); settings: cabozantinib 0 µM; 4 days

SMILES	relative cell viability
C=CC(=O)Nc1ccc2ncnc(Nc3ccc(OCc4cccc(F)c4)c(Cl)c3)c2c1	1.41 ± 0.053
NC(=O)Nc1cc(-c2cccc(F)c2)sc1C(=O)N[C@H]1CCCNC1	0.151 ± 0.016
NC(=O)Nc1sc(-c2ccc(F)cc2)cc1C(N)=O	1.1 ± 0.043
COc1cc(C(=O)NC2CCCNC2)cc(OC)c1OC (stereo unspecified) [Troxipide]	1.07 ± 0.12
O=C(NO)c1cccc(C(=O)NCCc2ccccc2)c1	1.16 ± 0.059
COc1cc2ncc(-c3ccccc3)nc2cc1OC [Tyrphostin AG 1296]	1 ± 0.02
Nc1nccc2c1ncn2C1C=C(CO)C(O)C1O (stereo unspecified) [3-Deazaneplanocin A (DZNeP)]	0.933 ± 0.013
Cc1nc(C#Cc2ccnc(Cl)c2)c(C)n1-c1ccc(OC(F)(F)F)cc1	1 ± 0.056
O=C(/C=C/c1ccc2ccccc2n1)c1ccncc1	0.167 ± 0.0076
CCOC(=O)n1ccn(C)c1=S [Carbimazole]	1.02 ± 0.14
CNc1ncnc2c1ncn2[C@@H]1O[C@H](CO)[C@@H](O)[C@H]1O [N6-methyladenosine (m6A)]	1.15 ± 0.042
COc1nc(N)nc2c1ncn2[C@@H]1O[C@H](CO)[C@@H](O)[C@@H]1O [Nelarabine]	1.1 ± 0.035
COc1ccc(C[C@H](N)C(=O)N[C@H]2[C@@H](O)[C@H](n3cnc4c(N(C)C)ncnc43)O[C@@H]2CO)cc1 [Puromycin 2HCl]	0.0517 ± 0.001
COc1cc(-c2cc(-c3ccc(N4CCNCC4)cc3)cnc2C)cc(OC)c1OC	0.937 ± 0.023
c1cc(-c2cnn3cc(-c4ccc(N5CCNCC5)cc4)cnc23)c2cccnc2c1	0.142 ± 0.013
COc1ccc(-c2cnc3c(-c4cccc5ncccc45)cnn3c2)cc1	1.31 ± 0.03
CCCNCC(O)COc1ccccc1C(=O)CCc1ccccc1 (stereo unspecified) [Propafenone HCl]	0.855 ± 0.07
Cc1cc(-c2ccc(CC(=O)Nc3ccc(-c4cccnc4)cc3)cc2)ccn1	1.268 ± 0.0057
CC(C=CC(=O)NO)=CC(C)C(=O)c1ccc(N(C)C)cc1 (stereo unspecified) [Trichostatin A (TSA)]	0.131 ± 0.019
CN1CCN(c2ccc(Nc3cc(-c4cccc(-n5ccc6cc(C7CC7)cc(F)c6c5=O)c4CO)cn(C)c3=O)nc2)CC1	1.1 ± 0.14
Cc1cc(NC(=O)c2cccc(NC(=O)/C=C/CN(C)C)c2)ccc1Nc1nccc(-c2cccnc2)n1	0.837 ± 0.011
O=C(c1cncc(Br)c1)N1CCC(N2CCCC2)CC1	1.03 ± 0.058

SMILES	relative cell viability
O=C(COc1cccc2c(=O)[nH]ccc12)c1ccccc1	1.16 ± 0.033
CC(C)c1ccc(NC(=O)Cn2cnc3c2c(=O)n(C)c(=O)n3C)cc1	1.02 ± 0.041
Cc1ccc(C(=O)N(CCCN)[C@@H](c2oc3cc(Cl)ccc3c(=O)c2Cc2ccccc2)C(C)C)cc1	0.245 ± 0.0053
CC1=C(C(=O)Nc2cc3cn[nH]c3cc2F)C(c2ccc(C(F)(F)F)cc2)CC(=O)N1 (stereo unspecified)	1.3 ± 0.16
C/C(=N\NC(=S)N1CCC1)c1ccccn1	0.0813 ± 0.0087
CN(C)C(=S)NN=C(c1ccccn1)c1ccccn1	0.265 ± 0.025
CCN(CC)C(=S)SSC(=S)N(CC)CC [Disulfiram]	0.134 ± 0.012
CN1CCN(c2ccc(OC(F)(F)F)c(Nc3ncc4c(n3)-c3c(c(C(N)=O)nn3CCO)CC4)c2)CC1	0.48 ± 0.02
O=C(N/N=C/c1ccc(O)c(O)c1)c1cc2ccccc2cc1O [Dynasore]	0.932 ± 0.05
Cc1nc2c([nH]1)-c1ccccc1N(C(=O)c1ccc(NC(=O)c3ccccc3-c3ccccc3)cc1)CC2 [Conivaptan HCl]	1.12 ± 0.15
C[C@@H](O[C@H]1OCCN(Cc2nn(P(=O)(O)O)c(=O)[nH]2)[C@H]1c1ccc(F)cc1)c1cc(C(F)(F)F)cc(C(F)(F)F)c1 [Fosaprepitant dimeglumine salt]	1.04 ± 0.1
O=C(O)C1=CO[C@@H](O[C@@H]2O[C@H](CO)[C@@H](O)[C@H](O)[C@H]2O)[C@@H]2C(CO)=CC[C@H]12 [Geniposidic acid]	1.04 ± 0.16
COc1cc(N2CCC(N)CC2)ccc1Nc1ncc(Cl)c(-c2c[nH]c3ccccc23)n1	0.138 ± 0.00027
CNC(=O)c1ccccc1Nc1nc(Nc2ccc(N3CCOCC3)cc2OC)ncc1Cl	0.273 ± 0.0076
CCOc1cc(N2CCC(O)CC2)ccc1Nc1ncc2c(n1)N(C)c1ccccc1C(=O)N2C	1.14 ± 0.05
Nc1ncnc2c1C(=O)N(c1ccc([C@H]3CC[C@H](CC(=O)O)CC3)cc1)CCO2	1.289 ± 0.0053
CC(C)C[C@H](NP(=O)(O)O[C@@H]1O[C@@H](C)[C@H](O)[C@@H](O)[C@H]1O)C(=O)N[C@@H](Cc1c[nH]c2ccccc12)C(=O)O [Phosphoramidon Disodium Salt]	1.169 ± 0.0058
Cn1nnc2c(C(N)=O)ncn2c1=O [Temozolomide]	1.25 ± 0.15
Cc1cc(N2CCOCC2)ccc1Nc1nc(NC2CCCCC2)c2[nH]cnc2n1	0.971 ± 0.072
CC(C)(C)c1ccc(-c2nc3ccccc3[nH]2)cc1	0.591 ± 0.042
COc1cc2c(c(OC)c1OC)-c1c(cc3c(c1OC)OCO3)CC(C)C(C)C2 (stereo unspecified) [Schisandrin B (Sch B)]	0.988 ± 0.053
Nc1ccc2ncnc(NCCc3ccc(Oc4ccccc4)cc3)c2c1	1.22 ± 0.066

SMILES	relative cell viability
Cn1nnc(-c2ccc3c(c2)[nH]c2nc(Cc4ccccc4)nc(NC4CCC(N)CC4)c23)n1 (stereo unspecified)	0.194 ± 0.0028
CN(C)CCC[C@@]1(c2ccc(F)cc2)OCc2cc(C#N)ccc21 [Escitalopram Oxalate]	1.13 ± 0.13
N#CSc1cc(SC#N)c(N)nc1N	1.061 ± 0.0035
CCOC(=O)c1ccc(N2NC(=O)C(=Cc3ccc([N+](=O)[O-])o3)C2=O)cc1	0.977 ± 0.14
Cn1cc(-c2ccc3c(c2)CCN3C(=O)Cc2cccc(C(F)(F)F)c2)c2c(N)ncnc21	1.34 ± 0.066
CC(C)(C)c1cc(C(=O)C(C#N)=NNc2cccc(Cl)c2)no1	1.11 ± 0.17
O=C(NC1CCOCC1)c1ccc(-c2cc(-c3c[nH]nc3-c3ccccn3)ccn2)cc1	1.23 ± 0.2
O=C(NC1CCNCC1)c1n[nH]cc1NC(=O)c1c(Cl)cccc1Cl	0.157 and 0.162
CC(=O)OCOC(=O)CN(CC(=O)OCOC(C)=O)c1ccccc1OCCOc1ccccc1N(CC(=O)OCOC(C)=O)CC(=O)OCOC(C)=O	1.12 ± 0.016
CNC(=O)[C@@H](c1ccccc1)N1CCc2cc(OC)c(OC)cc2[C@@H]1CCc1ccc(C(F)(F)F)cc1 [Almorexant HCl]	1.19 ± 0.11
Cc1c(N(C)C)c(=O)n(-c2ccccc2)n1C [Amidopyrine]	1.07 ± 0.062
COc1ccc2c(Oc3ccc(NC(=O)c4c(C)n(CC(C)(C)O)n(-c5ccccc5)c4=O)nc3)ccnc2c1	1.16 ± 0.024
O=C(NNc1nc2cc(F)ccc2n2cccc12)c1cnccn1	0.383 ± 0.013
C=C1C(=O)[C@]23[C@H](O)[C@H]1CC[C@H]2[C@@]12CO[C@]3(O)[C@@H](O)[C@@H]1C(C)(C)CC[C@@H]2O [Oridonin]	0.9649 ± 0.0085
CCS(=O)(=O)N1CC(CC#N)(n2cc(-c3ncnc4[nH]ccc34)cn2)C1	0.983 ± 0.088
CO[C@H]1/C=C\C=C(/C)C(=O)NC2=CC(=O)C(NCCN(C)C)=C(C[C@@H](C)C[C@H](OC)[C@H](O)[C@@H](C)/C=C(\C)[C@@H]1OC(N)=O)C2=O [17-DMAG (Alvespimycin) HCl]	0.267 ± 0.043
CN1CC[C@H](c2c(O)cc(O)c3c(=O)cc(-c4ccccc4Cl)oc23)[C@H](O)C1 [Flavopiridol (Alvocidib)]	0.143 ± 0.043
CN1CC[C@H](c2c(O)cc(O)c3c(=O)cc(-c4ccccc4Cl)oc23)[C@H](O)C1 [Flavopiridol HCl]	0.183 ± 0.015
CC(=O)N1c2ccc(-c3ccc(C(=O)O)cc3)cc2[C@H](Nc2ccc(Cl)cc2)C[C@@H]1C	0.698 ± 0.027
N#Cc1c(NC(=O)c2cccc3ccccc23)sc2c1CCCC2 [JNK Inhibitor IX]	1.1 ± 0.056
Cc1cc2c(cc1CC(=O)c1sccc1S(=O)(=O)Nc1onc(C)c1Cl)OCO2 [Sitaxentan sodium]	1.18 ± 0.062
COc1cc(OC)c2c(=O)[nH]c(-c3cc(C)c(OCCO)c(C)c3)nc2c1	0.805 ± 0.0086
